# Test results published in ChEMBL document CHEMBL3988442, “University of Dundee, Small-Polar-MMV Screening Library” (2021).
# About 960 (1.5%) of roughly 66,000 compounds showed an effect of 50% or more. For the sample, strong results were picked, then their nearest neighbours and some compounds at random.
# Test system: Trypanosoma brucei
# Assay: Trypanosoma brucei 72 hour study
# Format: functional, organism-based
# Design: scale not given: in the data most compounds retested in dose-response had high values
smiles,measurement,setting,value
O=C(O)C(F)(F)F.O=C(O)C(F)(F)F.O=C(O)C(F)(F)F.OCCN1CCC2(CC1)CC(NCc1ccccn1)c1ccccc1O2 (stereo not drawn),Percent Effect,"30 µM, 30.03 µM",-31.61%
O=C(Nc1cccc(CN2CCOC2=O)c1)N1CCSCC1,Percent Effect,"30 µM, 30.03 µM",53.61%
Cc1csc2nc3n(c(=O)c12)CCN(Cc1ccccn1)CC3.Cl,Percent Effect,"30.3 µM, […]",-40.83%
COc1cc(N2CC[C@@H]3O[C@H](C(=O)N(C)C)C[C@@H]32)ncn1.O=C(O)C(F)(F)F,Percent Effect,"30.3 µM, […]",-9.278%
Cc1cc(F)c(S(=O)(=O)NCC(C)(C)N)cc1F.Cl,Percent Effect,"30 µM, 30.03 µM",-16.06%
Cc1cc(C)c2cc(CNCc3ccc(C)o3)c3nn(C)c(=O)n3c2c1,Percent Effect,"30.3 µM, […]",-8.702%
O=C(Nc1cccnc1)C1Cc2nc(-c3ccsc3)sc2N1CC1CC1.O=C(O)C(F)(F)F (stereo not drawn),Percent Effect,"30.3 µM, […]",60.89%
COc1cc(C2Nc3cc(Cl)ccc3C3=NCCN32)ccc1O (stereo not drawn),Percent Effect,"30.3 µM, […]",69.32%
Cc1noc(C)c1CN1CC[C@@H](OCC2CC2)[C@@H](Cc2ccccc2)C1.O=C(O)C(F)(F)F,Percent Effect,"30 µM, 30.03 µM",12.8%
CCOC(=O)C1CCCCN1Cc1c[nH]nc1-c1ccc(F)cc1F (stereo not drawn),Percent Effect,"30.3 µM, […]",-2.201%
COc1ccc(CNc2ncc(-c3cc(C)no3)c(C(C)C)n2)cc1,Percent Effect,"30.3 µM, […]",46.49%
CN(C)c1nc2c(c(N3CCc4ccccc4C3)n1)CCNC2,Percent Effect,"30 µM, 30.03 µM",100.4%
Cc1ccc(-n2cc(CN3CCOCC(CN(C)C)C3)cn2)cc1C (stereo not drawn),Percent Effect,"30.3 µM, […]",98.04%
CCNC(=O)[C@@H]1C[C@H](N)CN1Cc1ccc(-c2cc[nH]n2)o1,Percent Effect,"30.3 µM, […]",-17.36%
Cc1cccc(CN2CCc3cc(C(=O)O)c(N(C)C)nc3CC2)n1.O=C(O)C(F)(F)F.O=C(O)C(F)(F)F,Percent Effect,"30.3 µM, […]",-4.937%
CCCC(=O)N(C)Cc1nc(N2CCCC2)ncc1-c1ccncc1.Cl,Percent Effect,"30.3 µM, […]",24.09%
COc1ccc(CC(=O)N2Cc3nccn3CC(CN(C)C)C2)cc1.O=C(O)C(F)(F)F (stereo not drawn),Percent Effect,"30 µM, 30.03 µM",-47.37%
CCN(Cc1ccc(O)c(C(=O)O)c1)CC1CCOCC1,Percent Effect,"30 µM, 30.03 µM",-62.42%
CCSc1cncc(N2CCC(NC(=O)C3CCCCC3)CC2)n1,Percent Effect,"30.3 µM, […]",77.16%
CN(C)C(=O)COC[C@@H]1CC[C@H]2[C@H](CCN2c2ncccn2)O1.O=C(O)C(F)(F)F,Percent Effect,"30 µM, 30.03 µM",-8.509%
CN(C)CCN1C2(CCN(Cc3nccs3)C2)c2ccccc2S1(=O)=O.O=C(O)C(F)(F)F.O=C(O)C(F)(F)F (stereo not drawn),Percent Effect,"30.3 µM, […]",-461.1%
O=C(COC[C@@]12CCC[C@@H]1CN(C1CCC1)C2)N1CCCC1.O=C(O)C(F)(F)F,Percent Effect,"30.3 µM, […]",-61.71%
Cc1nc(C)n(CC2CN(CC(=O)Nc3ccncc3)CCO2)n1 (stereo not drawn),Percent Effect,"30 µM, 30.03 µM",-4.979%
COc1ncc(CN(CCCN2CCOCC2)Cc2ccc(C)o2)cn1.O=C(O)CC(O)(CC(=O)O)C(=O)O,Percent Effect,"30.3 µM, […]",-12.51%
O=C(O)C(F)(F)F.O=C(O)C(F)(F)F.c1cc(CN2CC[C@@H]3[C@@H](CO[C@H]3CN3CCOCC3)C2)cs1,Percent Effect,"30.3 µM, […]",-46.86%
Cc1cc(-c2cnc(NCc3ccncc3)nc2C(C)C)on1,Percent Effect,"30.3 µM, […]",23.52%
CC(=O)Nc1cc(C2CC2)nn1-c1nc(C)c(C)c(=O)[nH]1,Percent Effect,"30 µM, 30.03 µM",-12.81%
Cc1ccc2c(n1)N(Cc1cccnc1)CCN(C1CCOCC1)C2.O=C(O)C(F)(F)F.O=C(O)C(F)(F)F.O=C(O)C(F)(F)F,Percent Effect,"30 µM, 30.03 µM",-18.41%
Cc1ccc(-c2cc(C3CCNCC3)nc(C)n2)cc1.Cl,Percent Effect,"30.3 µM, […]",86.87%
COc1cc(C(=O)N2C[C@H]3CC[C@@H]2CN(Cc2cscn2)C3)ccn1,Percent Effect,"30 µM, 30.03 µM",1.07%
COc1cccc(-c2ccnc(C3CCNCC3)c2)c1,Percent Effect,"30.3 µM, […]",-11.36%
Cl.c1cc(CC2CCCNC2)nc(NCCc2cnccn2)c1 (stereo not drawn),Percent Effect,"30.3 µM, […]",-1.325%
COc1ccc(C2Nc3ccccc3C3=NCCCN32)cc1OC (stereo not drawn),Percent Effect,"30 µM, 30.03 µM",-8.154%
CN1CCN(C(=O)[C@H]2C[C@H]3[C@H](CCN3Cc3cccs3)O2)CC1.O=C(O)C(F)(F)F.O=C(O)C(F)(F)F,Percent Effect,"30.3 µM, […]",-15.62%
O=C(c1cnc(-c2ccco2)s1)N1CCCCC1Cn1cccn1 (stereo not drawn),Percent Effect,"30.3 µM, […]",-0.6425%
CN(C)C1COC2(CCN(Cc3ccc4c(c3)OCO4)CC2)C1.O=C(O)C(F)(F)F.O=C(O)C(F)(F)F (stereo not drawn),Percent Effect,"30.3 µM, […]",39.28%
c1ccc(-c2cc(CNCCCN3CCCCC3)c3nnnn3c2)cc1,Percent Effect,"30.3 µM, […]",-3.089%
c1ccc(-c2cc(CNCCN3CCOCC3)c3nnnn3c2)cc1,Percent Effect,"30.3 µM, […]",-21.36%
c1ccc(-c2cc(CNCCN3CCCC3)c3nnnn3c2)cc1,Percent Effect,"30.3 µM, […]",99.79%
O=C(N1CCOCC1)N1CCc2ncnc(NC3CCC3)c2CC1.O=C(O)C(F)(F)F,Percent Effect,"30.3 µM, […]",-46.89%
O=C(Cn1cccn1)Nc1ccc(N2CCCCC2)cc1,Percent Effect,"30 µM, 30.03 µM",-14.86%
Cc1cccnc1[C@]1(O)CC[C@H]2CN(Cc3cccc(Cl)c3Cl)C[C@H]21.O=C(O)CC(O)(CC(=O)O)C(=O)O,Percent Effect,"30.3 µM, […]",-4.562%
Cc1ccc(SC2CCCC2)c(C(=O)NCCO)c1,Percent Effect,"30 µM, 30.03 µM",-19.93%
COc1cccc(CNCc2c(C(C)C)nn(C)c2N(C)C)c1OC,Percent Effect,"30 µM, 30.03 µM",101.8%
COc1ncccc1CNCc1c(C(C)C)nn(C)c1N(C)C,Percent Effect,"30.3 µM, […]",0.2022%
Cc1ccc(C(O)CNCc2c(C(C)C)nn(C)c2N(C)C)cc1 (stereo not drawn),Percent Effect,"30 µM, 30.03 µM",54.73%
CC(C)c1nn(C)c(N(C)C)c1CNCC(O)c1cccc(F)c1 (stereo not drawn),Percent Effect,10 µM,-45.99%
COCc1ccccc1CNCc1c(C(C)C)nn(C)c1N(C)C,Percent Effect,10 µM,-17.78%
CC(C)c1nn(C)c(N(C)C)c1CNCC(O)c1ccccc1 (stereo not drawn),Percent Effect,"30.3 µM, […]",9.453%
same,Percent Effect,"10 mM, 10 mM as filed; unlikely as a test dose",-25.34%
Cc1ccc(CN(CCCN2CCOCC2)Cc2[nH]cnc2C)o1.O=C(O)CC(O)(CC(=O)O)C(=O)O,Percent Effect,"30.3 µM, […]",-12.11%
CN(C)CCNC(=O)C1Cc2nc(-c3ccccc3)sc2N1CC1CC1.O=C(O)C(F)(F)F (stereo not drawn),Percent Effect,"30.3 µM, […]",23.06%
O=C(C1CCOCC1)N1CCc2onc(COc3cccnc3)c2C1.O=C(O)C(F)(F)F,Percent Effect,"30.3 µM, […]",-638.1%
COc1cc(CN(C)[C@@H]2COC[C@H]2c2ccc(F)cc2)cc(OC)c1.O=C(O)CC(O)(CC(=O)O)C(=O)O,Percent Effect,"30.3 µM, […]",-25.55%
Cc1ccc(N2CC[C@H]3O[C@@H](C(=O)N4CCCO4)CC[C@H]32)nn1.O=C(O)C(F)(F)F,Percent Effect,"30.3 µM, […]",-45.1%
COc1ccc(CNC(=O)Nc2cccnc2N2CCCC2)cc1,Percent Effect,"30.3 µM, […]",-33.31%
COc1ccc(CNC(=O)Nc2cccnc2N2CCCC2)cc1O,Percent Effect,"30 µM, 30.03 µM",51.01%
COc1ccc(CNC(=O)Nc2cccnc2N2CCCC2)cc1OC,Percent Effect,"30.3 µM, […]",-31.53%
CC1CCN(CC(=O)NC2CCN(C(C)c3ccccc3)CC2)CC1.Cl (stereo not drawn),Percent Effect,"30.3 µM, […]",21.99%
COc1ccc(CN2CCC3(CC2)CCN(c2cnn(C)c2)C3=O)cc1.O=C(O)C(F)(F)F,Percent Effect,"30 µM, 30.03 µM",29.53%
CN(C)c1nc2c(c(N(C)Cc3n[nH]c4c3CCCC4)n1)CCNCC2,Percent Effect,"30 µM, 30.03 µM",21.59%
CN(Cc1n[nH]c2c1CCCC2)c1nc(C2CC2)nc2c1CCNCC2,Percent Effect,"30 µM, 30.03 µM",53.53%
CN(Cc1n[nH]c2c1CCC2)c1nc(C2CCCC2)nc2c1CNC2,Percent Effect,"30 µM, 30.03 µM",-1.405%
